Data as given in PubChem BioAssay (NCATS).
Inconclusive results are not listed. A call without a number means that no potency is given here. Calls of active or inactive are those of the source. The call rests on the fitted dose curve; in most records, active means well fitted inhibition curve with a large enough effect; inconclusive means small, poorly fitted or top-dose-only effect; inactive means flat fitted curve, though single readings scatter.

Biological target: Glutathione peroxidase 1 (Homo sapiens) (UniProt P07203)
Sequence (P07203 whole entry, looked up): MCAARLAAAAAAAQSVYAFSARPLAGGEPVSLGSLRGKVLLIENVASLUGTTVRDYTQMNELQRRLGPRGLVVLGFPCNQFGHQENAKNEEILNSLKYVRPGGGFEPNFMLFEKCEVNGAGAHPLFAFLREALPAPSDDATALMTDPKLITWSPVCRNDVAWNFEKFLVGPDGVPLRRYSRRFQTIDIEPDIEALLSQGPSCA
Assay: Primary qHTS Assay for Inhibitors of Recombinant Selenoprotein Glutathione Peroxidase 1 (GPX1) (AID 1845191); further: nearly all actives have a fitted effect of over 65% in size
Settings: recombinant GPX1, GR-coupled NADPH fluorescence, 15 min; series mostly up to 48.8 µM
From the text: Assay Provider: Elias S.J. Arner MD PhD.
Department of Medical Biochemistry and Biophysics
Karolinska Institutet, Solna, Stockholm, Sweden
Selenoprotein glutathione peroxidases (GPX), like the ubiquitously expressed GPX1 and the ferroptosis modulator GPX4, enact their antioxidant activities by reducing hydroperoxides using glutathione. […] GPX1 and GPX4 inhibitors have thus shown promise as anti-cancer agents. Existing inhibitors are often promiscuous, or modulate GPX activity only indirectly, so novel direct inhibitors identified through screening against GPX1 and GPX4 could be valuable. Here, we developed optimized glutathione reductase (GR)-coupled GPX assays for the biochemical high-throughput screen (HTS) of almost 12,000 compounds with known mechanisms of action. Initial hits were triaged using a GR counter-screen, assessed for isoform specificity using a separate GPX2 assay, and were assessed for general selenocysteine-targeting activity using a thioredoxin reductase (TXNRD1) assay. With this suite of assays, we identified novel GPX1/GPX2- and GPX4-specific inhibitors and can here present a validated pipeline for future discovery research for selenoprotein-targeting agents.
SEQUENCE No. (e.g., 1, 2, 3, etc.); […] (e.g., Cells, Incubation, Reagent, etc.); VALUE; DESCRIPTION.
1; Reagent 1; 3 uL; GPx1 enzyme or no enzyme control in 1536-well, black, solid Greiner assay plate.
2; Compound; 25 nL; Kalypsis pin tool (Wako USA) equipped with a 1536-well pin head.
3; Incubation; 30 min; room temperature.
4; Reagent 2; 1 uL; 10 nM GPX1, 1 mM GSH, 0.5 mM CHP, 0.5 mM NADPH, 100 nM GR, 0.01% BSA substrate
5; Detection; Fluorescence; ViewLux microplate reader, excitation 340 nm and emission 450 nm.
6; Incubation; 15 min; room temperature.
7; Detection; Fluorescence; ViewLux microplate reader, excitation 340 nm and emission 450 nm.
NOTES (numbers refer to Sequence numbers above)
1. 3 uL of 16.66 nM GPX1 and 0.016% BSA in assay buffer (50 mM Tris-HCl, 2 mM EDTA (pH 7.5), 150 mM NaCl) was added to columns 3-48 of 1536-well assay plates using a BioRAPTR Flying Reagent Dispenser (Let's Go Robotics (LGR), Carlsbad, CA). A no-enzyme control (0.01% BSA in TES assay buffer) was added to columns 1-2.
2. 25 nL of test compounds and DMSO controls were added to each well with a pin tool (Kalypsys).
3. The assay plates were incubated for 30 minutes at room temperature.
4. 1 uL of master mix (500 nM glutathione reductase (GR), 5 mM reduced glutathione (GSH), 2.5 mM NADPH in assay buffer) was added. 1 uL of cumene hydroperoxide (CHP) ([2.5 mM] in 50% EtOH) was then added within 5 minutes to initiate the reaction. Final concentrations were: 10 nM GPX1, 1 mM GSH, 0.5 mM CHP, 0.5 mM NADPH, 100 nM GR, 0.01% BSA.
5. Initial fluorescence readout (t=0) at 340/450 nm was measured using a ViewLux multimodal detector (PerkinElmer, Waltham, MA).
7. Endpoint fluorescence readout (t=15) at 340/450 nm was measured 15 min after room temperature incubation.

SMILES	Potency
CNC(=O)c1ccc(N2C(=S)N(c3ccc(C#N)c(C(F)(F)F)c3)C(=O)C23CCC3)cc1F	inactive
COc1ccc(C(=O)c2c(C)n(CCN3CCOCC3)c3ccccc23)cc1	inactive
O=c1[nH]c2ccccc2n1C1CCN(CCCC(c2ccc(F)cc2)c2ccc(F)cc2)CC1	inactive
C[C@H]1O[C@@H](O[C@H]2[C@@H](O)C[C@H](O[C@H]3[C@@H](O)C[C@H](O[C@H]4CC[C@@]5(C)[C@H](CC[C@@H]6[C@@H]5CC[C@]5(C)[C@@H](C7=CC(=O)OC7)CC[C@]65O)C4)O[C@@H]3C)O[C@@H]2C)C[C@H](O)[C@@H]1O	inactive
CCN(CC)C(=O)N[C@@H]1C=C2c3cccc4[nH]cc(c34)C[C@@H]2N(C)C1	inactive
C=C(C)[C@H]1Cc2c(ccc3c2O[C@@H]2COc4cc(OC)c(OC)cc4[C@@H]2C3=O)O1	inactive
CC(=O)Nc1cc([As](=O)(O)O)ccc1O	inactive
Fc1ccc(C(OCCN2CCN(CCCc3ccccc3)CC2)c2ccc(F)cc2)cc1	inactive
C=C1CC[C@@]2(O)[C@H]3Cc4ccc(O)c5c4[C@@]2(CCN3CC2CC2)[C@H]1O5	inactive
CCCN1CCC[C@@H]2Cc3nc(N)ncc3C[C@H]21	inactive
COc1ccccc1N1CCNCC1	inactive
NCC(CC(=O)O)c1ccc(Cl)cc1 (stereo not given)	inactive
Cc1sc2c(c1C)C(c1ccc(Cl)cc1)=N[C@@H](CC(=O)OC(C)(C)C)c1nnc(C)n1-2	inactive
COC[C@H]1OC(=O)c2coc3c2[C@@]1(C)C1=C(C3=O)C2CCC(=O)[C@@]2(C)C[C@H]1OC(C)=O (stereo not given in full)	inactive
CC(=O)[C@H]1CC[C@H]2[C@@H]3CC[C@H]4C[C@](C)(O)CC[C@]4(C)[C@H]3CC[C@]12C	inactive
CCC1(C2=NCCN2)Cc2ccccc2O1 (stereo not given)	inactive
Nc1ccncc1	inactive
CC(CCc1ccccc1)NC(C)C(O)c1ccc(O)cc1 (stereo not given)	inactive
CC(C)(C)NCC(O)c1cc(Cl)c(N)c(Cl)c1 (stereo not given)	inactive
CC(=O)[C@H]1CC[C@H]2[C@@H]3CC[C@H]4C[C@H](O)CC[C@]4(C)[C@H]3C(=O)C[C@]12C	inactive

SMILES	Potency
NCC(O)c1ccc(O)cc1 (stereo not given)	inactive
Oc1ccc(Cl)cc1Cc1ccccc1	inactive
COC1(CS(=O)c2ccccc2)CCN(CCc2c[nH]c3ccc(F)cc23)CC1 (stereo not given)	inactive
CC(C)=CCOc1c2occc2cc2ccc(=O)oc12	inactive
Oc1cccc2cccnc12	inactive
Cc1cccc(C)c1NC(=O)CN1CCCC1=O	inactive
NCC1(CC(=O)O)CCCCC1	inactive
CC[C@@H](CO)NC(=O)[C@@H]1C=C2c3cccc4c3c(cn4C)C[C@H]2N(C)C1	inactive
CN1CCN(C(=O)O[C@H]2c3nccnc3C(=O)N2c2ccc(Cl)cn2)CC1	inactive
OCCOc1ccccc1	inactive
O=C1NCN(c2ccccc2)C12CCN(CC1COc3ccccc3O1)CC2 (stereo not given)	inactive
N#CC(C#N)=Cc1ccc(O)c(O)c1	inactive
c1ccc(C2CC2)c(OCC2=NCCN2)c1	inactive
Cn1cc(C2=C(c3cn(C4CCN(Cc5ccccn5)CC4)c4ccccc34)C(=O)NC2=O)c2ccccc21	inactive
CC[C@@H](CO)NC(=O)[C@@H]1C=C2c3cccc4[nH]cc(c34)C[C@H]2N(C)C1	inactive
O=C(O)C(=O)c1cn(Cc2ccccc2)c2ccc(-c3ccc(OC(F)(F)F)cc3)cc12	inactive
O=c1[nH]c2ccccc2n1CCCN1CCC(n2c(=O)[nH]c3cc(Cl)ccc32)CC1	inactive
CC(O)(CS(=O)(=O)c1ccc(F)cc1)C(=O)Nc1ccc(C#N)c(C(F)(F)F)c1 (stereo not given)	inactive
CCCN1CCC[C@@H]2Cc3[nH]ncc3C[C@H]21	inactive
CC(C)NCC(O)c1ccccc1Cl (stereo not given)	inactive
